Potency and outcome data for 8 molecules are collected here from PubChem BioAssay (Tox21).

Records with an inconclusive call do not appear. Calls of active or inactive are those of the source. Unless noted, calls come from the whole dose curve; as a rule, active = well fitted curve in the direction sought with a large enough effect in the repeat runs; inconclusive = weak or mixed curves; inactive = no such curve, though single readings can be large; an effect the other way counts as inactive or inconclusive.

A short description of assay [1]: qHTS assay to identify small molecule that activate the aryl hydrocarbon receptor (AhR) signaling pathway - cell viability counter screen (AID 743086).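 Note: HepG2 liver cells carrying the AhR DRE luciferase reporter; series mostly up to about 70 µM; nearly all actives have a fitted effect of over 45% in size.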 In short, it runs like this: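 HepG2-AhR-luc (HG2L7.5c1) cells, 4000/well, were preincubated 5 h at 37C, exposed to compound in qHTS format for 24 hr at 37C, then given CellTiter-Fluor for 30 min; viability was read as fluorescence in the reporter wells.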
For orientation: qHTS replaces the single test concentration by a dilution series.

The nature of assay [2]: qHTS assay to identify small molecule antagonists of the peroxisome proliferator-activated receptor gamma (PPARg) signaling pathway - cell viability counter screen (AID 743194). Note: nearly all actives have a fitted effect of over 55% in size. The conditions noted are these: Potency: co-treated with 50 nM rosiglitazone. In short, it runs like this: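 PPARg-UAS-bla HEK293H cells were plated, rested 5 h at 37 C, then treated with compounds plus rosiglitazone (50 nM final) for 17 h at 37 C; viability was then read by CellTiter-Glo luminescence after 30 min at room temperature.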

Assay [3] is described as follows: qHTS assay for small molecule agonists of the antioxidant response element (ARE) signaling pathway (AID 743202; active = well fitted activation curve with a large enough effect in the signal ratio in the repeat runs, not every such curve was filed as active; the % refers to the signal ratio; note: potency is the fitted concentration of half-maximal effect). In short, it runs like this: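 Steps: seed ARE-bla HepG2 cells (2,000/well); incubate 5 h at 37 C; add compounds by pin tool; incubate 16 h at 37 C; add FRET substrate; read fluorescence after 2 h at RT.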
Assay [4] is described as follows: qHTS assay for small molecule activators of the heat shock response signaling pathway (AID 743210; active = well fitted activation curve with a large enough effect in the signal ratio in the repeat runs, with a control signal flat, not every such curve was filed as active; the % refers to the signal ratio;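 note: HeLa cells with beta-lactamase reporter driven by heat shock elements; series mostly up to about 63 µM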). In short, it runs like this: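 Activation of heat shock element-controlled beta-lactamase expression is measured in HeLa cells by LiveBLAzer FRET fluorescence, with compound exposure lasting 5 h at 37 C and substrate loading 2.5 h at room temperature.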
A short description of assay [5]: qHTS assay to identify small molecule agonists of the peroxisome proliferator-activated receptor delta (PPARd) signaling pathway - cell viability counter screen (AID 743211). Note: nearly all actives have a fitted effect of over 55% in size. In short, it runs like this: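 In the same wells used for beta-lactamase reporter measurement, cytotoxicity is scored by CellTiter-Glo. HEK293H PPARd-bla cells receive compound for 17 h at 37C following a 5 h settling period.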

The target in assay [6] is Peroxisome proliferator-activated receptor delta (Homo sapiens) (UniProt Q03181). Briefly: qHTS assay to identify small molecule agonists of the peroxisome proliferator-activated receptor delta (PPARd) signaling pathway (AID 743212; calls by dose curve). In short, it runs like this:
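Cells expressing a UAS-driven beta-lactamase reporter (PPARd-bla HEK293H) were given test compounds after a 5 h settle and kept at 37 C. Reporter activity was then measured as FRET fluorescence using LiveBLAzer B/G substrate.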

Assay [7] can be described thus: qHTS assay to identify small molecule antagonists of the peroxisome proliferator-activated receptor delta (PPARd) signaling pathway - cell viability counter screen (AID 743213). Note: nearly all actives have a fitted effect of over 50% in size. In short, it runs like this: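 Agonist-stimulated (L165041, 300 nM final) HEK293H PPARd UAS-bla cells are exposed to compounds for 17 h at 37 C, and ATP-based luminescence (CellTiter-Glo) from the same wells reports cytotoxicity.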

Assay [8] deals with Peroxisome proliferator-activated receptor delta (Homo sapiens) (UniProt Q03181). Briefly: qHTS assay to identify small molecule antagonists of the peroxisome proliferator-activated receptor delta (PPARd) signaling pathway (AID 743215; active = well fitted inhibition curve with a large enough effect in the signal ratio in the repeat runs, not every such curve was filed as active; the % refers to the signal ratio; note: series mostly up to about 62 µM). In short, it runs like this:
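Cells: HEK293H with a UAS-driven beta-lactamase reporter responsive to PPARd. Compounds were co-added with L165041 (300 nM, final) and incubated 17 h at 37 C before a 2 h room-temperature FRET substrate step and fluorescence reading.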

Assay [9] has as its target Bile acid receptor (Homo sapiens) (UniProt Q96RI1). Description: qHTS assay to identify small molecule antagonists of the farnesoid-X-receptor (FXR) signaling pathway (AID 743217; active = well fitted inhibition curve with a large enough effect in the signal ratio in the repeat runs, not every such curve was filed as active; the % refers to the signal ratio). In short, it runs like this:
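Cells carrying a UAS-driven beta-lactamase reporter (GeneBLAzer FXR-UAS-bla HEK 293T) were plated and rested 5 h at 37 °C. Compounds in DMSO were added alongside chenodeoxycholic acid agonist at 50 uM final and left 16 h at 37 °C before FRET substrate readout.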

Assay [10] can be described thus: qHTS assay to identify small molecule agonists of the farnesoid-X-receptor (FXR) signaling pathway - cell viability counter screen (AID 743218). Note: nearly all actives have a fitted effect of over 45% in size. In short, it runs like this: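 Cells were seeded, left 5 h at 37 C and 5% CO2, then dosed with compound in DMSO for 16 h. After the beta-lactamase FRET read, CellTiter-Glo was added and luminescence measured 30 min later.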

Assay [11] deals with Bile acid receptor (Homo sapiens) (UniProt Q96RI1). Description: qHTS assay to identify small molecule agonists of the farnesoid-X-receptor (FXR) signaling pathway (AID 743220; active = well fitted activation curve with a large enough effect in the signal ratio in the repeat runs, not every such curve was filed as active; the % refers to the signal ratio). In short, it runs like this: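 FXR-UAS-bla HEK 293T cells carrying a UAS-driven beta-lactamase reporter were plated for 5 h at 37C/5% CO2, then exposed to DMSO-dissolved Tox21 10K compounds for 16 h at 37C. A LiveBLAzer B/G FRET substrate was loaded for 2 h at room temperature before fluorescence reading.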

Assay [12] can be described thus: qHTS assay to identify small molecule antagonists of the farnesoid-X-receptor (FXR) signaling pathway - cell viability counter screen (AID 743221; active = well fitted cell-killing curve with a large enough effect in the repeat runs, not every such curve was filed as active; note: nearly all actives have a fitted effect of over 50% in size). In short, it runs like this:
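Here viability was scored by luminescence after CellTiter-Glo addition to wells already read for beta-lactamase. Prior treatment: compound plus CDCA (50 uM final), 16 h, 37 C, HEK 293T FXR-bla cells.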

Assay [13] has as its target Vitamin D3 receptor (Homo sapiens) (UniProt P11473). Briefly: qHTS assay to identify small molecule agonists of the vitamin D receptor (VDR) signaling pathway (AID 743222; calls by dose curve). In short, it runs like this:
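Cells carrying a VDR-driven beta-lactamase reporter are seeded at 2,000 per well and rested 4 h. Compounds in DMSO are added for 16 h at 37C, and FRET substrate fluorescence is measured after 2 h at room temperature.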

Assay [14] has the same target. Briefly: qHTS assay to identify small molecule antagonists of the vitamin D receptor (VDR) signaling pathway (AID 743223; active = well fitted inhibition curve with a large enough effect in the signal ratio in the repeat runs, not every such curve was filed as active; the % refers to the signal ratio). In short, it runs like this: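 Inhibition of agonist-driven VDR signalling is scored in VDR-bla cells: 3 nM final 1alpha,25-dihydroxyvitamin D3 plus compound, 16 h at 37C, then beta-lactamase detection by FRET substrate fluorescence after 2 h.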

Assay [15] has as its target Peroxisome proliferator-activated receptor gamma (Homo sapiens) (UniProt P37231). Briefly: qHTS assay to identify small molecule agonists of the peroxisome proliferator-activated receptor gamma (PPARg) signaling pathway (AID 743094; active = well fitted activation curve with a large enough effect in the signal ratio in the repeat runs, not every such curve was filed as active; the % refers to the signal ratio). In short, it runs like this:
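Cells from the PPARg UAS-bla HEK293H line are plated and incubated 5 h at 37C. Compounds in DMSO are pinned in and left 17 h at 37C. LiveBLAzer B/G substrate is then added for 1 h at room temperature before fluorescence is measured.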

The nature of assay [16]: qHTS assay for small molecule agonists of the antioxidant response element (ARE) signaling pathway - cell viability counter screen (AID 743203; calls by dose curve; note: nearly all actives have a fitted effect of over 55% in size). In short, it runs like this: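 Cytotoxicity was tested in parallel with the ARE reporter screen. ARE-bla HepG2 cells were exposed to compounds for 16 hrs, and viability was taken from CellTiter-Glo luminescence.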
The nature of assay [17]: qHTS assay for small molecule activators of the heat shock response signaling pathway - cell viability counter screen (AID 743209). Note: nearly all actives have a fitted effect of over 50% in size. In short, it runs like this:
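Cytotoxicity counter screen run in parallel with the HSE beta-lactamase reporter, using the same wells. HeLa HSE-bla cells received compound for 5 h at 37 C; ATP-based CellTiter-Glo luminescence was measured after 30 min at room temperature.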

Assay [18] addresses Peroxisome proliferator-activated receptor gamma (Homo sapiens) (UniProt P37231). Briefly: qHTS assay to identify small molecule antagonists of the peroxisome proliferator-activated receptor gamma (PPARg) signaling pathway (AID 743191; calls by dose curve; note: series mostly up to about 63 µM; nearly all actives have a fitted effect of over 30% in size). In short, it runs like this:
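GeneBLAzer PPARg UAS-bla HEK293H cells carrying a UAS-driven beta-lactamase reporter were plated at 3000 cells/well, preincubated 5 h at 37C, then given compound for 17 h at 37C; LiveBLAzer B/G FRET substrate was read after 1 h at room temperature.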

Assay [19] in a line: qHTS assay to identify small molecule agonists of the vitamin D receptor (VDR) signaling pathway - cell viability counter screen (AID 743224). Note: series mostly up to about 63 µM; nearly all actives have a fitted effect of over 50% in size. In short, it runs like this: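 Cells: VDR-bla, 2,000/well, settled 4 h. Treatment: compounds in DMSO, 16 h, 37C/5% CO2. Readout: CellTiter-Glo luminescence after 30 min RT.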

Bile acid receptor (Homo sapiens), sequence (Q96RI1 whole entry, looked up): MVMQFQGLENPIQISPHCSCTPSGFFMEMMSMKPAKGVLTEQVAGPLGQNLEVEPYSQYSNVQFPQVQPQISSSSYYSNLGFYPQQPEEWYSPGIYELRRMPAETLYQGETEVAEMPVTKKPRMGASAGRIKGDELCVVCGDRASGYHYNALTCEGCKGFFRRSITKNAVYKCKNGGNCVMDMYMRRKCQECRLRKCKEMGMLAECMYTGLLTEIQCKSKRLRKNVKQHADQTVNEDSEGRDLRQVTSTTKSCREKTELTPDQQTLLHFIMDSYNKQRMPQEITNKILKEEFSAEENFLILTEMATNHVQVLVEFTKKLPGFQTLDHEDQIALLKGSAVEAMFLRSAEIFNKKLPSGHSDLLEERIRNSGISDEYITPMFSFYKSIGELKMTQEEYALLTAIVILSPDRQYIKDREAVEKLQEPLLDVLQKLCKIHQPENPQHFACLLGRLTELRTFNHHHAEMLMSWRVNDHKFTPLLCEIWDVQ
Vitamin D3 receptor (Homo sapiens), sequence (P11473 whole entry, looked up): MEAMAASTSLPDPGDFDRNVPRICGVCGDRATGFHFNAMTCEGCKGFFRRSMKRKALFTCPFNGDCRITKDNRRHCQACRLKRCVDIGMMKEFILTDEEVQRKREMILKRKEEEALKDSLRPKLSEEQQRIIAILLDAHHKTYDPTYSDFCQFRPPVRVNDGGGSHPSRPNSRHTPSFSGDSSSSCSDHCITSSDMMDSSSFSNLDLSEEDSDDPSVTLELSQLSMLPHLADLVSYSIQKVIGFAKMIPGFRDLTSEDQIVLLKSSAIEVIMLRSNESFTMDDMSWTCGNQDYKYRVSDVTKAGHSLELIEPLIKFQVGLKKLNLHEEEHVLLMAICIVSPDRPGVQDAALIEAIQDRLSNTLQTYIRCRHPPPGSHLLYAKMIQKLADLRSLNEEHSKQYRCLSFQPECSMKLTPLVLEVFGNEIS
Peroxisome proliferator-activated receptor delta (Homo sapiens), sequence (Q03181 whole entry, looked up): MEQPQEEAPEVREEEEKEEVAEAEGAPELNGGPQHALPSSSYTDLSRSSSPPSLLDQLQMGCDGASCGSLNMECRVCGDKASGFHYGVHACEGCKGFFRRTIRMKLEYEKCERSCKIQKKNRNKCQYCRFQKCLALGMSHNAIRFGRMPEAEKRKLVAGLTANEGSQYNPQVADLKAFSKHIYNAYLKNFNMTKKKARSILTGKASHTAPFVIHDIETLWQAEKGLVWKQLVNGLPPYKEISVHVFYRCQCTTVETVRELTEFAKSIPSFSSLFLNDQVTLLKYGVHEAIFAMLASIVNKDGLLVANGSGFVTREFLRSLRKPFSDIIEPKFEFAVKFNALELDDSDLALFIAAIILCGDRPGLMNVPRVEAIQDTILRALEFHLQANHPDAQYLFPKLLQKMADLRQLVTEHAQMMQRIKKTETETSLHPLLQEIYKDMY
Peroxisome proliferator-activated receptor gamma (Homo sapiens), sequence (P37231 whole entry, looked up): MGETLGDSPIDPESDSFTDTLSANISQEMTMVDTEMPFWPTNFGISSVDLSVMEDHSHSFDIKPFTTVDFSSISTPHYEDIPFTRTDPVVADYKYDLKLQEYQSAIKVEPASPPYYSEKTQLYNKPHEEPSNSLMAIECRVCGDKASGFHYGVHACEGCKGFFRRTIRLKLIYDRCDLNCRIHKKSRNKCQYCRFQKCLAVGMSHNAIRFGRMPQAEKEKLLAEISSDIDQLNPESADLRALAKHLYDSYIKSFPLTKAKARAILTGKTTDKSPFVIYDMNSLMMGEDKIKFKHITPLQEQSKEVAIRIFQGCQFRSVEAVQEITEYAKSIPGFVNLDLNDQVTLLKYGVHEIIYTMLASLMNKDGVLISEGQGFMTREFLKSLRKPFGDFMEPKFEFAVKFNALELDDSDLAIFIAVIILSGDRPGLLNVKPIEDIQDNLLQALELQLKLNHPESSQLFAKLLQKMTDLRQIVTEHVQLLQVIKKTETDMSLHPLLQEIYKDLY

For the molecule `CC[C@@H](CO)NC(=O)[C@@H]1C=C2c3cccc4c3c(cn4C)C[C@H]2N(C)C1`, the Potency result in assay [1], in assay [2], in assay [3], in assay [4], in [5] and in assay [7] was “inactive” each time. Also, the Potency entry in assay [8], in assay [10] and in assay [12] was “inactive” each time. Moreover, the molecule was classed as inactive in assay [6], in assay [9], in assay [11], in assay [13] and in assay [14].

`CCOC(=O)C(SP(=S)(OC)OC)c1ccccc1` (centres undefined): the Potency entry in [1], in assay [2], in [3], in [16], in assay [17] and in assay [4] was “inactive” in each case. In addition, the Potency result in [5], in assay [7] and in assay [12] was “inactive” each time. Further, the molecule was called inactive in [15], in assay [9], in assay [11], in assay [13] and in assay [14].

As to `CC(C)c1ccc(O)cc1`, the Potency entry in assay [1], in assay [18], in [2], in assay [16], in [4] and in assay [5] was “inactive” in each case. Further, the Potency result in [7], in assay [10] and in [12] was “inactive” each time. Further, the call in [15], in assay [6], in [13] and in [14] was inactive.

`CNC(=O)Oc1cc(C)c(N(C)C)c(C)c1`: the Potency entry in assay [1], in assay [2], in assay [3], in assay [16], in [17] and in assay [5] was “inactive” in each case. Also, the Potency entry in [7], in [8], in [10], in [12] and in assay [19] was “inactive” each time. The outcome in assay [15], in assay [6] and in assay [9] was inactive.

On to `CCc1ccc(C2CCNCC2)cc1`, for which the Potency entry in [18], in assay [2], in assay [3], in assay [16], in [17] and in assay [4] was “inactive” in each case. Also, the Potency result in assay [5], in [7], in [8], in assay [10] and in assay [12] was “inactive” in each case. Further, the result in [6] was inactive.

`C[C@H](CN1CCOCC1)C(C(=O)N1CCCC1)(c1ccccc1)c1ccccc1`: the result in [15], in assay [6], in assay [11] and in [13] was inactive. Also, the Potency result in [2], in [3], in [16], in [17], in assay [4] and in assay [5] was “inactive” in each case. For the same molecule, the Potency result in assay [7], in [8], in assay [10] and in [12] was “inactive” throughout.

Turning to `C=CCC1(C(C)CC)C(=O)NC(=O)NC1=O` (centres undefined), the Potency result in assay [18], in assay [2], in assay [16], in assay [17], in [5] and in [7] was “inactive” each time. For the same molecule, the Potency entry in assay [10], in [12] and in assay [19] was “inactive” in each case. Moreover, the call in assay [6], in assay [13] and in [14] was inactive.

`Cc1cccc2sc3nncn3c12`: the Potency result in [1], in [2], in [16], in [17], in assay [4] and in [5] was “inactive” each time. For the same molecule, the Potency result in assay [7], in assay [8], in assay [10], in assay [12] and in assay [19] was “inactive” throughout. In addition, the molecule was classed as inactive in assay [15], in [6], in assay [9] and in assay [11]. Also, the Potency in assay [3] was 1370 nM (active).
